# Test results published in ChEMBL document CHEMBL3988442, “University of Dundee, Small-Polar-MMV Screening Library” (2021).
# Among all 48,000 compounds or so, about 13,000 (27%) showed an effect of 50% or more. Some of the results follow.
# System: Wolbachia pipientis
# Experiment: Anti-Wolbachia Cell-Based Screen
# Format: functional
# Parameters: scale not given: in the data most compounds retested in dose-response had high values
# Settings: 5 µM
row,Compound,Percent Effect
1,Cc1cc(C)n2c(CCCNS(=O)(=O)c3cccs3)nnc2n1,99.96%
2,CC1(C)CC(C(=O)N2CCC3(CCC(=O)N(C4CC4)C3)CC2)CCO1 (stereo not given),-18.18%
3,c1cc(-c2cncc(C3CCNCC3)n2)n[nH]1,120.5%
4,Cc1nc(C2CCCN2Cc2nnc(Cc3ccccc3)o2)no1 (stereo not given),-12.76%
5,CCOCCn1c(=O)n(CCC=C(C)C)c2cc(C(=O)O)cnc21,-10.97%
6,Cc1cccc(CNC2CCN(CCc3ccncc3)CC2)c1C,-28.44%
7,c1ncn(CC2CCCN2Cc2cn3ccsc3n2)n1 (stereo not given),-12.38%
8,CN(C)C(C(=O)N1CCN(CCn2cccc2)CC1)c1ccc(F)cc1 (stereo not given),-11.45%
9,O=c1cc(CN2CCCC2)nc2n1CCCN(Cc1ccsc1)C2,8.942%
10,CC(C)c1cc(NC(=O)c2ccncc2)[nH]n1,102.9%
11,CCc1cnc(N2CCOC(CCOC)C2)nc1 (stereo not given),-10.95%
12,CN(CCS(=O)(=O)c1cc(Cl)ccc1Cl)CC(=O)Nc1ccc(F)cc1,-4.797%
13,O=C(c1ccoc1)N1CCC2(CCCN(c3ncc(F)cn3)C2)C1 (stereo not given),105.6%
14,CCC(CNC(=O)c1ccc(Br)o1)N1CCc2ccccc2C1 (stereo not given),-5.246%
15,Cc1ccccc1CSc1nc(N)cc(N2CCC(CC(N)=O)CC2)n1,7.144%
16,Cc1ccc(S(=O)(=O)NCc2cnn(C)c2)c(F)c1,1.109%
17,CNC(=O)c1ccc(-c2ccc(CNC(=O)COC)cc2)nc1C,125.2%
18,CC(C)Cc1nnc(SCC(=O)O)n1-c1ccc(F)cc1F,1.309%
19,Cc1cc(-c2cnn(C)c2)ccc1OCC(N)=O,1.914%
20,CCCn1nccc1C(=O)N1CCCN(CCCc2ccccc2)CC1,-7.679%
21,CC1COCCN1Cc1nc(-c2cccs2)no1 (stereo not given),6.189%
22,CN(C)c1cc(C(=O)NC2(c3cccc(F)c3)CCOCC2)ccn1,-10.5%

row,Compound,Percent Effect
1,CN(Cc1cccnc1)Cc1cn2c(n1)CN(C1CCOC1)CC2.O=C(O)C(F)(F)F.O=C(O)C(F)(F)F.O=C(O)C(F)(F)F (stereo not given),86.19%
2,CNS(=O)(=O)CC1CCCN1c1ccc(Cl)cn1 (stereo not given),-0.6453%
3,Cc1cc(N2CCCN(C(C(=O)O)c3cccc(C)c3F)CC2)ccn1 (stereo not given),1.101%
4,CN(CCOc1ccccc1Cl)S(=O)(=O)N1CCOCC1,-15.33%
5,Fc1cccc(-c2cccc(N3CCC(NC4CCCOC4)CC3)c2)c1 (stereo not given),80.75%
6,Cc1cc(N(C)CCCn2cccn2)nc(N)n1,93.8%
7,Cc1nc(C2CCN(S(=O)(=O)c3ccc4c(c3)CCC4)CC2)n[nH]1,-1.341%
8,C[C@@H]1CN(Cc2cccnc2)C[C@]12CCN(CCN1CCCC1)C2=O.O=C(O)C(F)(F)F.O=C(O)C(F)(F)F.O=C(O)C(F)(F)F,95.13%
9,O=C(O)C(F)(F)F.O=C(c1cnccn1)N1CCOC2(CCCN(c3ncccc3F)C2)C1 (stereo not given),105%
10,COCCNC(=O)C[C@@H]1COC[C@H]2CN(C(=O)c3cnccn3)C[C@@H]12,-3.747%
11,Cc1nnc(N2CCOC(C)(C(=O)NC3CCCC3)C2)c2ccccc12 (stereo not given),100.6%
12,O=C(c1ccco1)N(CC(F)(F)F)C1CCOCC1,-3.164%
13,CCC1CN(CC(=O)N2CCCC2)CCN1CCOC (stereo not given),124%
14,CN(C)C(=O)N1CC2(CCNCC2)c2cc(Cl)ccc21.Cl,-23.53%
15,Cn1cc(S(=O)(=O)Nc2ccc3[nH]c(C4CCC4)nc3c2)cn1,-3.023%
16,Cc1ccc(CN2CCn3c(CN(C)C(C)C)cnc3C2)s1.O=C(O)C(F)(F)F.O=C(O)C(F)(F)F,102.4%
17,CN(C)Cc1nn(C)c2c1CN(C(=O)Nc1ccc(F)cc1)C2,-7.35%
18,CCC(C)(NCc1cccc(NC(C)=O)c1)c1nc(C)cs1 (stereo not given),-6.571%
19,Cc1cnn(CC2CCCCN2CC(=O)Nc2nncs2)c1 (stereo not given),-7.053%
20,COc1cccc(C(=O)Nc2cc(CC(C)C)nn2C)c1,-2.904%
21,OC1CCCN(Cc2cn(CC3CCN(C4CCSCC4)CC3)nn2)C1 (stereo not given),-15.38%
22,CS(=O)(=O)c1ccc(NCc2ccc(F)cc2)cn1,-13.54%

row,Compound,Percent Effect
1,Cc1cc(C)c(CNC(=O)N2CCCC2c2cccn2C)c(=O)[nH]1 (stereo not given),1.985%
2,COc1ccccc1OC1(C(=O)O)CCN(c2ncnc(C)c2C)CC1,-46.26%
3,CN(C(=O)C1CSCN1S(=O)(=O)c1ccc(F)cc1)C1CC1 (stereo not given),5.468%
4,O=C(C1CCOC1)N1CCc2ncnc(-c3cccnc3)c2CC1 (stereo not given),8.249%
5,COc1ccc(C2CCN(CCCC#N)CC2)cc1,4.999%
6,COc1ccc(C(=O)NCC(c2cccn2C)N2CCCC2)cc1OC (stereo not given),118.2%
7,CN1CCN(S(=O)(=O)c2cccc(C#N)c2)c2ccc(F)cc21,4.028%
8,Cc1ccc(C#N)c(N2CCC(c3nccn3Cc3cscn3)CC2)n1,-1.954%
9,CCCc1nc(CNC(=O)Cc2csc(C)n2)cs1,-2.31%
10,Cc1ccc(NC(=O)[C@H]2C[C@H](C(=O)O)CN(CC3CC3)C2)cn1,109.3%
11,COCCNc1nnc(-c2ccc(C)nc2)s1,135.2%
12,N#Cc1ccsc1NC(=O)CCN1CCn2c(nnc2C2CC2)C1,113.3%
13,NC(=O)NC(=O)CN1CCN(CC2CC2)c2ccccc21,-3.453%
14,COc1cccc(CNc2nc(O)cc(C3CC(=O)N(C)C3)n2)c1 (stereo not given),-3.669%
15,Cn1c(SCC(O)COCc2ccc(Cl)cc2)nnc1C1CC1 (stereo not given),-3.183%
16,O=C(CCc1ccc(F)cc1)NS(=O)(=O)c1ccc2c(c1)OCCCO2,20.72%
17,O=C1CCc2cc(S(=O)(=O)NCc3cc4n(n3)CCNC4)ccc2N1,-63.18%
18,CNC(=O)c1cn[nH]c1C1CCCN1C(=O)c1ccccn1 (stereo not given),122.3%
19,COCCN1CC(Nc2nc(C3CCCC3)nc3c2cnn3C)CC1=O (stereo not given),-0.7638%
20,CC(C)(C)N1CC(C(=O)NCc2nc(C3CCCCC3)no2)CC1=O (stereo not given),-1.29%
21,O=C(C1CC=CC1)N1CCC2(CCC(=O)N2Cc2cccc(F)c2)CC1,-0.5854%
